Most compounds without a hit are left out; they make up all but 1.1% or so of the library.
Hsp90 Hop PPI – qHTS Assay for Disrupters of an Hsp90 Co-Chaperone Interaction; AlphaScreen TPR2A-His6 binding biotin-Hsp90 C-terminal peptide; Hsp90 C-terminal peptide / TPR2A (Hop) interaction, human; Potency, µM (titrated, usually from 57 µM); AID 595, 2007; 0.44% of 71,000 active; active = well fitted curve in either direction with a large enough effect; inconclusive = small, poorly fitted or top-dose-only effect, or another doubt
HBB splice mod – qHTS Assay for Modulators of Hemoglobin Beta Chain Splicing | HBB splicing reporter cell assay, activation; EGFP reporter with mutant IVS2-654 intron; response scale: normalised to 500 nM splice-correcting PNA | Potency, µM (series often up to 46.1 µM), hits mostly activators | 0.06% of 65,000 active
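HeLa cells stably expressing EGFP interrupted by mutant beta-globin intron 2 (IVS2-654), 500/well in 2% FCS. Treated with compound for 2 days at 37C. Splicing correction scored as total well GFP intensity (488 nm excitation, 500-520 nm emission); 500 nM antisense PNA served as control.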
GBA activity – Glucocerebrosidase; Lysosomal acid glucosylceramidase (Homo sapiens), P04062; purified enzyme, resorufin glucoside fluorescence (screen aimed at inhibitors), 20 min; Potency, µM; 1.1% of 48,000 active; AID 360, 2006; in the data active = potency below about 15 µM; inconclusive = mostly about 16 µM to 33 µM;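 also: the screen sought inhibitors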
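Compounds titrated against 0.2 nM normal enzyme, 30 uM resorufin beta-D-glucopyranoside substrate, citrate/phosphate buffer with taurocholate and tween-20, pH 5.9. Reaction ran 20 min at room temperature; fluorescence (Ex 548/Em 600) gave AC50.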
USP2a inh – qHTS Assay for Inhibitors of Ubiquitin-specific Protease USP2a; AID 927, 2007; Ubiquitin carboxyl-terminal hydrolase 2 (Homo sapiens), O75604; USP2a enzymatic assay, qHTS inhibition; 0.1% of 60,000 active; Potency, µM (highest dose often 38.3 µM), hits mostly inhibitors; also: nearly all actives have a fitted effect of over 60% in size
Target sequence (O75604 whole entry, looked up): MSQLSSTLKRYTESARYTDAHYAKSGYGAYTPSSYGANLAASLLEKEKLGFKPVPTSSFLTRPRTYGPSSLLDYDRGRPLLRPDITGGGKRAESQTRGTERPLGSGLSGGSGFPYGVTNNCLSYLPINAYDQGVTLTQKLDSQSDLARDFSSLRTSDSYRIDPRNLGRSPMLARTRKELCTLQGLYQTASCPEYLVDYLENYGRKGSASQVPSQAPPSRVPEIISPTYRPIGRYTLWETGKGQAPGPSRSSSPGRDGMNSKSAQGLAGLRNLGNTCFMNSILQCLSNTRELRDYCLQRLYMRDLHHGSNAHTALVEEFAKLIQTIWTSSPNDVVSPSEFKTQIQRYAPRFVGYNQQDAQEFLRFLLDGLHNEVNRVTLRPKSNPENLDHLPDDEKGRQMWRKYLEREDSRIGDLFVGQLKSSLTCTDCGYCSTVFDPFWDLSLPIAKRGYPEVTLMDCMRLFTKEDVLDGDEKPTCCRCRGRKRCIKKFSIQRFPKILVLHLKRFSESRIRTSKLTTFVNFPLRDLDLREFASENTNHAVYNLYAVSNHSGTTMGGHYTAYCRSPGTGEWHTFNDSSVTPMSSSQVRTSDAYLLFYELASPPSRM
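USP2 core (20 nM final) was preincubated with compound for 30 min at RT in 20 mM Tris-HCl pH 8.0, 2 mM CaCl2, 2 mM beta-mercaptoethanol; Ub-PLA2 (20 nM) plus NBD C6-HPC (20 uM) then added, fluorescence read after 2.5 h.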
Ub-GFP proteasome – Ubiquitin-GFP Assay; Ubiquitin-GFP reporter cells, proteasome inhibition, GFP fluorescence; response scale: untreated = 0%, 10 µM MG-132 = 100%; Potency, µM (titrated, usually from 45.9 µM), hits mostly activators; 67,000 tested, under 10 active; AID 526, 2006; active = well fitted activation curve with a large enough effect, not every such curve was filed as active; inconclusive = small, poorly fitted or top-dose-only effect, or another doubt; inactive = no such curve, though single readings can be large or run the other way
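Proteasome blockade was scored as a rise in GFP-expressing U2OS cells carrying a ubiquitin(G76V)-GFP construct, imaged after 4 hr compound treatment at 37 °C across a 46 uM–2.9 nM series.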
Epigenetic mod – qHTS Assay for Epigenetic Modulators; Potency, µM (series often up to 46.1 µM); mouse C127i GFP locus derepression, cytometry, 30 h; 0.09% of 68,000 active
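Derepression screen: silenced CMV-GFP reporter in murine C127i cells, 30 h compound incubation at 37 C, washed cells imaged by laser-scanning cytometer to enumerate GFP-expressing objects of 20 to 120 um.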
Numbers stand for hits; – = inactive; ? = inconclusive; · = no result given; [ ] = another dose, or the depositor's remark. Unless noted, calls follow the shape of the dose curve; as a rule, active = well fitted curve in the direction sought with a large enough effect; inconclusive = small, poorly fitted or top-dose-only effect, or another doubt; inactive = no such curve, though single readings can be large; an effect the other way counts as inactive or inconclusive.

SMILES	Hsp90 Hop PPI	HBB splice mod	GBA activity	USP2a inh	Ub-GFP proteasome	Epigenetic mod
CC(C)CN1CC2(CCN(C(=O)c3cccc(F)c3)CC2)C1	–	–	·	–	–	–[9.22 µM]
O=C(NCCN1CCOCC1)c1nn2c(c1Cl)NC(c1ccccc1)CC2C(F)(F)F (stereo not drawn)	–	–	–	–	–	–
COc1ccc2c(c1OC)C(=O)N(c1cccc(C)c1)C2=O	–	–	·	–	–	–
Cc1ccc(-c2nc(-c3ccccc3)no2)c(Cl)c1	25µM	–	·	·	–	–
CC(=O)Nc1ccc(NC(=O)c2cc(C)nn2-c2ccccc2)cc1	–	–	12	–	–	–
CSC1=Nc2sc3c(c2C2=NCCN12)CCCC3	–	–	6.42	–	–	–
CCn1c(=N)n(CC(=O)c2ccco2)c2ccccc21	–	·	13.4	–	–	–
CN(C)/C=C1\C(=O)c2ccc(N(C)C)nc2CC1c1ccccc1 (stereo not drawn)	–	–[1.84 µM]	–	–	–	–
CN1CCN(CC(C)(C)NS(=O)(=O)c2ccc(Cl)cc2)CC1	–	–	14	–	–	–
O=C(O)C[C@H]1OCC=C2C[N@@+]3([O-])CC[C@]45c6ccccc6N[C@@H]4[C@@H]1[C@H]2C[C@H]53	–[11 µM]	–[9.22 µM]	·	·	–[9.17 µM]	–[9.22 µM]
COc1ccc(NC(=O)N2CC[C@@]3(CCCNC3)C2)cc1	–	–	·	–	–	–[9.22 µM]
CCCCn1c(=N)n(CC(O)COc2ccccc2)c2ccccc21 (stereo not drawn)	–	–	?	·	–	–
Cn1c(=O)c2cc(S(=O)(=O)N3CCN(c4cccc(C(F)(F)F)c4)CC3)ccc2n(C)c1=O	–	–	7.3	–	–	–
Oc1ccccc1-c1nc(N2CCN(Cc3ccccc3)CC2)c2ccccc2n1	–	–	–	–	–	–
C[C@H]1[C@H](C)CC[C@@]2(C(=O)O)CC[C@]3(C)C(=CC[C@@H]4[C@@]5(C)CC[C@H](O)C(C)(C)[C@@H]5CC[C@@]43C)[C@@H]12	–	·	·	·	–	–[9.22 µM]
CCN1C(=O)c2cccc3c(NC(=O)c4ccc5c(c4)OCCO5)ccc1c23	–	–	–	–	–	12.6µM
Cc1ccc(N=Nc2c(O)ccc3cc(S(=O)(=O)O)ccc23)cc1	?	–[9.22 µM]	·	·	–[9.17 µM]	–[9.22 µM]
COc1ccc2c(c1)CCC1C2CC[C@]2(C)[C@H](NCCCCCCN3C(=O)C=CC3=O)CC[C@@H]12 (stereo partly drawn)	–	–	·	–	–	–
C=CCn1c(COc2ccc(F)cc2)nnc1SCC(=O)NC(=O)NCc1ccco1	–	–	15	–	–	–
CC1=C(/C=C/C(C)=C/C=C/C(C)=C/C=C/C=C(C)/C=C/C=C(C)/C=C/C(=O)[C@]2(C)CC(O)CC2(C)C)C(C)(C)CC(O)C1 (stereo partly drawn)	·	·	·	–	·	·
C[N+](C)(N)CCC[N+](C)(C)N	–[11 µM]	–[9.22 µM]	·	·	–[9.17 µM]	–[9.22 µM]
CC1=C(C(=O)Nc2ccccc2)C(c2ccco2)C(C#N)=C(SCC(=O)Nc2cccc(C)c2C)N1 (stereo not drawn)	–	–	8.55	·	–	–
COc1ccc(CNC(=O)C(C#N)c2nc3ccccc3nc2N2CCN(C)CC2)cc1 (stereo not drawn)	–	–	?	–	–	–
CCOc1cccc2cc(-c3csc(NC(=O)CCC(=O)N4CCN(C)CC4)n3)c(=O)oc12	–	–	12.4	–	–	–
OCc1ccncc1.OCc1ccncc1.[Cl][Pt]([Cl])([Cl])[Cl]	–[11 µM]	–[9.22 µM]	·	·	–[9.17 µM]	–[9.22 µM]
SMILES	Hsp90 Hop PPI	HBB splice mod	GBA activity	USP2a inh	Ub-GFP proteasome	Epigenetic mod
O=C(c1cccc(-n2cnnn2)c1)N1CCOCC1	–	–	–	–	–	–
Cc1cccc(Nc2nc(N)nc(CN3CCN(c4ccc(F)cc4)CC3)n2)c1	?	–	3.29	–	–	–
Cc1nc(NCc2ccccc2)c2nc(-c3ccccc3)n(CC(C)(C)CN(C)C)c2n1	–	–	·	·	–	·
CCCCn1c(=N)n(CC(O)COc2ccc(C)cc2)c2ccccc21 (stereo not drawn)	–	–	10.6	–	–	–
O=C(NC1=NCCS1)NC12CC3CC(CC(C3)C1)C2	–	–	13.6	–	–	–
CCC(=O)Oc1ccc(-c2nc(-c3cccnc3)no2)cc1	–	–	7.83	–	–	–
NS(=O)(=O)c1ccc(N=Nc2nc3[nH]c(=O)[nH]c(=O)c3[nH]2)cc1	–[11 µM]	–[9.22 µM]	·	·	–[9.17 µM]	–[9.22 µM]
Cc1ccc(NC(=O)CSCC(N)=O)cc1C	?	–	–	–	–	16µM
CN(C)S(=O)(=O)c1ccc2c(c1)/C(=C/c1cc3c([nH]1)CCCC3)C(=O)N2	–	3.98µM	·	–	–	15.8µM
N#Cc1c(-c2ccco2)c2c([nH]c1=S)CCCC2	–	–	·	13µM	–	–
O=c1cc(O)cc(/C=C\c2ccc(O)c(O)c2)o1	13µM	–	·	–	–	–
O=C(COc1ccc(S(=O)(=O)NC2CCCCC2)cc1Cl)NCC1CCCO1 (stereo not drawn)	–	–	14	–	–	–
CCCCOC(=O)Cn1c(=N)n(CCC)c2ccccc21	–	–	11	–	–	–
Nc1nc(CN2CCN(Cc3ccc4c(c3)OCO4)CC2)nc(Nc2ccccc2)n1	–	–	14.2	–	–	–
NC(=O)C1CCN(c2nc(-c3ccccc3)nc3ccccc23)CC1	–	–	–	–	–	–
N#Cc1nc(-c2cccs2)oc1N1CCN(c2ccccc2)CC1	?	–	8.29	–	–	–
CCCn1c(=N)n(CCOc2ccc(OC)cc2)c2ccccc21	–	–[0.369 µM]	5.9	–	·	–
O=C(COc1ccc(S(=O)(=O)NC2CCCCC2)cc1Cl)NCc1cccnc1	–	–	?	–	–	–
Fc1ccc(NCc2cn3ccccc3n2)cc1	–	–	–	–	–	–
Cc1nn(-c2nc3ccccc3s2)c(N)c1-c1ccc(Cl)cc1	–	–	10	–	–	–
O=C(O)c1cn[nH]c1-n1cnnn1	25.1µM	–	–	–	–	–
COc1ccc(N(C)S(=O)(=O)c2ccc3c(c2)CCC(=O)N3)cc1	–	–	–	–	–	–
COc1ccc(-c2c(O)c3c(OC)c4c(cc3oc2=O)OC(C)(C)C=C4)cc1	·	·	·	10µM	·	·
Fc1ccc(-c2cc(C(F)(F)F)nc(N3CCCCC3)n2)cc1	?	–	·	–	–	–
CCN(C(=O)CCc1nc(-c2ccccc2F)no1)c1cc(OC)ccc1OC	–	–	15.2	–	–	–
SMILES	Hsp90 Hop PPI	HBB splice mod	GBA activity	USP2a inh	Ub-GFP proteasome	Epigenetic mod
CO[C@@H]1/C=C\CC(=O)N[C@@H](C)C(=O)OC[C@H](NS(=O)(=O)c2ccc(C)cc2)[C@H](C)/C=C\CC(=O)OC[C@H]1C	·	–[9.22 µM]	·	·	·	·
Oc1c(CN2CCc3ccccc3C2)cc(Cl)c2cccnc12	–[2.3 µM]	–	·	·	–	·
O=C1c2ccc(O)c(O)c2C(=O)c2c(O)ccc(O)c21	·	·	·	4µM	·	·
COC(=O)c1ccc(C(NC(=O)OCc2ccccc2)/C(F)=C/[C@@H](C)C(=O)NCc2nc3ccccc3s2)cc1 (stereo partly drawn)	–	–	·	·	·	·
N#CC1=C(N)C(C#N)(C#N)[C@H](c2c(F)cccc2F)[C@H]2CC3(CC=C12)OCCO3	–	–	14	–	–	–
N#Cc1c(C(F)(F)F)cc(-c2ccco2)nc1SCc1ccncc1	–	–	–	·	–	–
CC(=O)c1cc2c(cc1NC(=O)c1cc(C)nn1-c1ccccc1)OCO2	–	–	·	·	–	–

Screening data: PubChem BioAssay, National Center for Advancing Translational Sciences (NCATS)
